# About 410 targets per protein were measured; listed, in parts, are those with the strongest signals and a random draw of the rest.
# B1: BDCA-2 (Homo sapiens), Q8WTT0 (protein)
# chain: MVPEEEPQDREKGLWWFQLKVWSMAVVSILLLSVCFTVSSVVPHNFMYSKTVKRLSKLREYQQYHPSLTCVMEGKDIEDWSCCPTPWTSFQSSCYFISTGMQSWTKSQKNCSVMGADLVVINTREEQDFIIQNLKRNSSYFLGLSDPGGRRHWQWVDQTPYNENVTFWHSGEPNNLDERCAIINFRSSEEWGWNDIHCHVPQKSICKMKKIYI
# Columns and labels:
# Experiment in all cases: glycan array binding signal (z-score within array); higher = stronger binding
# Settings in all cases: glycan notation: IUPAC condensed, linker removed
# [1] = target: Fuc(a1-2)Gal(b1-4)GlcNAc(b1-2)Man(a1-3)[Fuc(a1-2)Gal(b1-4)GlcNAc(b1-2)Man(a1-6)]Man(b1-4)GlcNAc(b1-4)GlcNAc
# Procedure, shortened: (§1)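 Negative Z-scores can be read as non-binding. The Z-score is calculated within each array and then averaged across arrays of one protein sequence at different concentrations or buffers and across linkers. Arrays, 3228 in all, were curated from the Consortium for Functional Glycomics database and kept only where the protein sequence was available.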
# [2] = target: Fuc(a1-2)Gal(b1-4)GlcNAc(b1-2)[Fuc(a1-2)Gal(b1-4)GlcNAc(b1-4)]Man(a1-3)[Fuc(a1-2)Gal(b1-4)GlcNAc(b1-2)Man(a1-6)]Man(b1-4)GlcNAc(b1-4)GlcNAc
# Procedure, shortened: as §1
# [3] = target: Fuc(a1-2)Gal(b1-4)GlcNAc(b1-3)Gal(b1-4)GlcNAc
# Procedure, shortened: as §1
# Fuc(a1-2)[Gal(a1-3)]Gal = target: Fuc(a1-2)[Gal(a1-3)]Gal
# Procedure, shortened: as §1
# [4] = target: Fuc(a1-2)[Gal(a1-3)]Gal(b1-3)GalNAc(b1-3)Gal(a1-4)Gal(b1-4)Glc
# Procedure, shortened: as §1
# [5] = target: Fuc(a1-3)[Gal(b1-4)]GlcNAc
# Procedure, shortened: as §1
# Gal(a1-3)Gal = target: Gal(a1-3)Gal
# Procedure, shortened: as §1
# [6] = target: Gal(a1-4)Gal(b1-4)GlcNAc(b1-2)Man(a1-3)[Gal(a1-4)Gal(b1-4)GlcNAc(b1-2)Man(a1-6)]Man(b1-4)GlcNAc(b1-4)GlcNAc
# Procedure, shortened: as §1
# [7] = target: Gal(b1-3)GlcNAc(b1-2)Man(a1-3)[Gal(b1-3)GlcNAc(b1-2)Man(a1-6)]Man(b1-4)GlcNAc(b1-4)GlcNAc
# Procedure, shortened: as §1
# [8] = target: Gal(b1-3)GlcNAc(b1-3)Gal(b1-3)GlcNAc
# Procedure, shortened: as §1
# [9] = target: Gal(b1-3)GlcNAc(b1-3)Gal(b1-4)GlcNAc(b1-2)Man(a1-3)[Gal(b1-3)GlcNAc(b1-3)Gal(b1-4)GlcNAc(b1-2)Man(a1-6)]Man(b1-4)GlcNAc(b1-4)GlcNAc
# Procedure, shortened: as §1
# [10] = target: Gal(b1-3)[Fuc(a1-4)]GlcNAc
# Procedure, shortened: as §1
# [11] = target: Gal(b1-4)GlcNAc(b1-2)Man(a1-3)Man(b1-4)GlcNAc(b1-4)GlcNAc
# Procedure, shortened: as §1
# [12] = target: Gal(b1-4)GlcNAc(b1-2)Man(a1-3)[Gal(b1-4)GlcNAc(b1-2)Man(a1-6)]Man(b1-4)GlcNAc(b1-4)GlcNAc
# Procedure, shortened: as §1
# [13] = target: Gal(b1-4)GlcNAc(b1-2)Man(a1-3)[Gal(b1-4)GlcNAc(b1-2)Man(a1-6)]Man(b1-4)GlcNAc(b1-4)[Fuc(a1-6)]GlcNAc
# Procedure, shortened: as §1
# [14] = target: Gal(b1-4)GlcNAc(b1-2)Man(a1-3)[Gal(b1-4)GlcNAc(b1-2)Man(a1-6)][GlcNAc(b1-4)]Man(b1-4)GlcNAc(b1-4)[Fuc(a1-6)]GlcNAc
# Procedure, shortened: as §1
# [15] = target: Gal(b1-4)GlcNAc(b1-2)Man(a1-3)[GlcNAc(b1-2)Man(a1-6)]Man(b1-4)GlcNAc(b1-4)GlcNAc
# Procedure, shortened: as §1
# [16] = target: Gal(b1-4)GlcNAc(b1-2)Man(a1-3)[Man(a1-6)]Man(b1-4)GlcNAc(b1-4)GlcNAc
# Procedure, shortened: as §1
# [17] = target: Gal(b1-4)GlcNAc(b1-2)[Gal(b1-4)GlcNAc(b1-4)]Man(a1-3)[GlcNAc(b1-4)][Gal(b1-4)GlcNAc(b1-2)[Gal(b1-4)GlcNAc(b1-6)]Man(a1-6)]Man(b1-4)GlcNAc(b1-4)GlcNAc
# Procedure, shortened: as §1
# [18] = target: Gal(b1-4)GlcNAc(b1-2)[Gal(b1-4)GlcNAc(b1-6)]Man(a1-6)[Gal(b1-4)GlcNAc(b1-2)Man(a1-3)]Man(b1-4)GlcNAc(b1-4)GlcNAc
# Procedure, shortened: as §1
# [19] = target: Gal(b1-4)GlcNAc(b1-2)[Gal(b1-4)GlcNAc(b1-6)]Man(a1-6)[Gal(b1-4)GlcNAc(b1-2)Man(a1-3)]Man(b1-4)GlcNAc(b1-4)[Fuc(a1-6)]GlcNAc
# Procedure, shortened: as §1
# [20] = target: Gal(b1-4)GlcNAc(b1-3)Gal(b1-4)GlcNAc(b1-3)Gal(b1-4)GlcNAc
# Procedure, shortened: as §1
# Gal6S(b1-4)GlcNAc6S = target: Gal6S(b1-4)GlcNAc6S
# Procedure, shortened: as §1
# GalNAc(a1-3)GalNAc = target: GalNAc(a1-3)GalNAc
# Procedure, shortened: as §1
# [21] = target: GalNAc(a1-3)GalNAc(b1-3)Gal(a1-4)Gal(b1-4)GlcNAc
# Procedure, shortened: as §1
# GalNAc(b1-6)GalNAc = target: GalNAc(b1-6)GalNAc
# Procedure, shortened: as §1
# GlcA(b1-3)GlcNAc = target: GlcA(b1-3)GlcNAc
# Procedure, shortened: as §1
# [22] = target: GlcA3S(b1-3)Gal(b1-4)GlcNAc(b1-2)Man
# Procedure, shortened: as §1
# GlcNAc(b1-3)Gal(b1-4)Glc = target: GlcNAc(b1-3)Gal(b1-4)Glc
# Procedure, shortened: as §1
# [23] = target: GlcNAc(b1-3)Gal(b1-4)GlcNAc(b1-3)GalNAc
# Procedure, shortened: as §1
binder,measurement,setting,value
B1,glycan array binding signal (z-score),[1],-0.085
same,glycan array binding signal (z-score),[2],-0.163
same,glycan array binding signal (z-score),[3],-0.038
same,glycan array binding signal (z-score),Fuc(a1-2)[Gal(a1-3)]Gal,-0.099
same,glycan array binding signal (z-score),[4],-0.11
same,glycan array binding signal (z-score),[5],-0.224
same,glycan array binding signal (z-score),Gal(a1-3)Gal,-0.284
same,glycan array binding signal (z-score),[6],8.11
same,glycan array binding signal (z-score),[7],7.94
same,glycan array binding signal (z-score),[8],-0.16
same,glycan array binding signal (z-score),[9],-0.163
same,glycan array binding signal (z-score),[10],-0.188
same,glycan array binding signal (z-score),[11],5.76
same,glycan array binding signal (z-score),[12],8.18
same,glycan array binding signal (z-score),[13],3.64
same,glycan array binding signal (z-score),[14],3.96
same,glycan array binding signal (z-score),[15],6.87
same,glycan array binding signal (z-score),[16],3.54
same,glycan array binding signal (z-score),[17],-0.146
same,glycan array binding signal (z-score),[18],6.95
same,glycan array binding signal (z-score),[19],8.21
same,glycan array binding signal (z-score),[20],-0.237
same,glycan array binding signal (z-score),Gal6S(b1-4)GlcNAc6S,-0.168
same,glycan array binding signal (z-score),GalNAc(a1-3)GalNAc,-0.119
same,glycan array binding signal (z-score),[21],-0.114
same,glycan array binding signal (z-score),GalNAc(b1-6)GalNAc,-0.153
same,glycan array binding signal (z-score),GlcA(b1-3)GlcNAc,-0.153
same,glycan array binding signal (z-score),[22],-0.151
same,glycan array binding signal (z-score),GlcNAc(b1-3)Gal(b1-4)Glc,0.173
same,glycan array binding signal (z-score),[23],-0.167
